Calb FLC: affects C. albicans growth with fluconazole; C. albicans CaCi-2 (fluconazole-resistant clinical isolate) + fluconazole, Alamar Blue growth, 48 h; growth inhibition, % (concentration not given with the values); hit rate 0.57% among 300,000;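 active = growth inhibition above about 58% in most replicates, limit read from the data, passing the limit was not always enough; inconclusive = exactly half the replicates above a set limit; inactive = most replicates below a set limit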;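 note: all wells also contain fluconazole at 8 µg/ml as a sub-toxic cotreatment; 0% = median of DMSO wells and 100% = median of geldanamycin control wells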
CSC inhib: blocks cancer stem cells. cancer stem cell-like cells viability, luminescence. inhibition, % at 7.5 µM. hit rate 1.1% among 300,000. AID 2717; in the data active = inhibition above about 75%; inconclusive = no clear call, values can overlap the other calls; tested in HMLE shEcad cells
SKKanGAS inh: inhibitors of SKKanGAS S. pyogenes growth in kanamycin (SK-promoter or general growth effect); AID 1662; hit rate 1.3% among 300,000; BacTiter-Glo, 6 h; inhibition, % at 7.5 µM;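 active = mean replicate score, as percent of positive control median, at least 50; inconclusive = mean below 50 but one replicate at or above 50; inactive = mean and every replicate below 50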;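 note: strain carries kanamycin resistance gene driven by streptokinase promoter and grows in 40 µg/ml kanamycin; loss of luminescence reflects streptokinase promoter inhibition or plain growth inhibition; 0% = median of DMSO wells and 100% = positive control at its reference dose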
Beta apoptosis: beta cell apoptosis inhibition; INS-1E cytokine-induced death, ATP luminescence, 48 h; percent of positive-control rescue, neutral wells zero; protection from apoptosis, % (concentration not given with the values); hit rate 0.8% among 300,000; AID 435005;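 active = Every replicate reaches about 75%, or at least half do and their mean reaches it too, limit read from the data; inconclusive = At least half of replicates reach the limit but their mean does not; inactive = Under half of replicates reach the limit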;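 note: 0% = cytokine-treated negative control wells and 100% = positive control rescue; higher means more ATP so stronger rescue from cytokine killing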
Mdm2 MdmX PPI: disrupts the human Mdm2-MdmX interaction | SaOS-2 split-luciferase Mdm2/MdmX complementation, luminescence | inhibition, % at 8 µM | hit rate 3% among 330,000 | AID 485346;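 active = inhibition of at least 50% at 8 µM in the primary screen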
Target sequence (O15151 whole entry, looked up): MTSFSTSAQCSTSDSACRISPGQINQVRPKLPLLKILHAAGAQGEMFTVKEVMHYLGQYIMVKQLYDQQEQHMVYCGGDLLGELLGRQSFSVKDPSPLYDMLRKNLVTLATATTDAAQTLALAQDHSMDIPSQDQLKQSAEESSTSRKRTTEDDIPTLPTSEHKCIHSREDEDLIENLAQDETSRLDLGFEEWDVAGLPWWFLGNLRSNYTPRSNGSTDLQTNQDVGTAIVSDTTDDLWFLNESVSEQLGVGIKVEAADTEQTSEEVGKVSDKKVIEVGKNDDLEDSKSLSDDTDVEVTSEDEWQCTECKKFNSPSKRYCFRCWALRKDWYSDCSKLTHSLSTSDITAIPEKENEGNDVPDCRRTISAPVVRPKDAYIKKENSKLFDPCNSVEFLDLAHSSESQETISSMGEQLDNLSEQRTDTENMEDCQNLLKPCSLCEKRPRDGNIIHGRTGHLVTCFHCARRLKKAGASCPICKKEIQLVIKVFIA
Target sequence (Q00987 whole entry, looked up): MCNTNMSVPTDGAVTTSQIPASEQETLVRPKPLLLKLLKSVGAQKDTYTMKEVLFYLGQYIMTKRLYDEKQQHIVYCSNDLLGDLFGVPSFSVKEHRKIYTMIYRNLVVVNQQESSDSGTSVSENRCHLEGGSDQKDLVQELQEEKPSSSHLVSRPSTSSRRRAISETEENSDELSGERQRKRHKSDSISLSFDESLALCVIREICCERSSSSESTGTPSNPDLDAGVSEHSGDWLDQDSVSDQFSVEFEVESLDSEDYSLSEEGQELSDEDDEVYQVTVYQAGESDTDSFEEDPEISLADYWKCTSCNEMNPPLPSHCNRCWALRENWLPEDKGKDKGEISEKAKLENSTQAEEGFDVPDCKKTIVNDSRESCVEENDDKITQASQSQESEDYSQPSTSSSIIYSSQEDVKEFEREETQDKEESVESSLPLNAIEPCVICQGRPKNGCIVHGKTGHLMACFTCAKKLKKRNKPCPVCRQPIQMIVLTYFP
MPTP inh: inhibitors of mitochondrial permeability transition pore; inhibition, % at 10 µM; isolated mouse mitochondria, Ca2+ swelling absorbance, 30 min; hit rate 1.4% among 360,000;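 active = inhibition of 50% or more, scaled per plate between neutral and stimulator controls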;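 note: 0% = DMSO wells given calcium and 100% = 1 mM EGTA wells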
MPTP counter: Rhodamine 123 counter-screen of mitochondrial pore hits; shares compounds with MPTP inh; isolated mitochondria, membrane potential, Rhodamine 123 fluorescence; inhibition, % at 10 µM; hit rate 78% among 5,000; AID 624504; in the data active = inhibition above about 22%;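 note: 0% = DMSO vehicle and 100% = positive control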
MPTP swell DR: dose response confirmation of mitochondrial permeability transition pore inhibitors; hit rate 58% among 780; shares compounds with MPTP inh; isolated mitochondria swelling, absorbance; IC50, µM; in the data active = IC50 below about 20 µM
MPTP cs DR: active in counter-screen for permeability transition pore inhibitors; AID 651564; hit rate 49% among 780; shares compounds with MPTP inh; isolated mitochondria counterscreen, fluorescence read-out; IC50, µM; in the data active = IC50 below about 80 µM
Starred values were filed as active, the others as inactive; i = inactive; ? = inconclusive; . = no result shown. A selection: hits, their analogues and other compounds. The true share with any hit is near 5.4%.

SMILES	Calb FLC	CSC inhib	SKKanGAS inh	Beta apoptosis	Mdm2 MdmX PPI	MPTP inh	MPTP counter	others
CCCCn1c(N)c(N(CC)C(=O)c2cccc(OCc3ccccc3)c2)c(=O)[nH]c1=O	.	-5	.	-6	21	-2	.
S=C(NCc1ccccc1)NCc1cccc(CNC(=S)NCc2ccccc2)c1	-7	37	18	15	24	84*	78*
CCCCCCN(C(=O)CCCCCN1C(=O)NC(c2ccc(-c3ccccc3)cc2)C(C(=O)OCc2ccccc2)=C1C)C(C)C(=O)NCCCC (configuration not stated)	1	3	23	8	19	.	.
CC(=O)c1c(C)[nH]c(C(=O)Nc2nc(-c3ccccc3)c(C)s2)c1C	-14	5	5	-2	-21	79*	55*
O=C(c1ccc(F)cc1)c1ccc(OCC(=O)N2CCOCC2)cc1	.	-8	.	-2	-5	-2	.
CCOC(=O)c1ccc(Nc2nnc(C(C)(C)C)c(=O)[nH]2)cc1	3	8	-1	21	7	93*	83*
Cc1ccc(NCC(=O)Nc2ccc(Br)cc2)cc1F	1	16	0	1	4	60*	70*
CSc1nc2ccc(NS(=O)(=O)c3ccc4c(c3)OCCO4)cc2s1	.	-3	1	9	27	55*	101*
C=CCOc1c(Br)cc(/C=N/NC(N)=O)cc1OC	?	-13	-10	-5	9	-1	.
O=C(CSc1nnnn1-c1ccc(O)cc1)c1cc2ccccc2o1	-2	2	7	-5	10	14	.
NC(N)=N/N=C/c1ccccc1	-2	.	-7	.	-22	0	.
Cc1cc(NC(=O)CCSc2ccccc2)ccc1Br	-6	25	4	-3	-116	97*	84*
COc1cccc2c(=O)cc(C)n(CC(=O)Nc3ccc(Br)cc3)c12	2	4	4	5	43	70*	33*
S=C(NCCc1ccc(Cl)cc1)NC1CCCC1	-33	3	-2	-2	-7	53*	78*
NC(N)=NN=C(c1ccc(F)cc1)c1ccc(C(F)(F)F)cc1	.	.	.	.	.	70*	-13	MPTP swell DR=4.8*;MPTP cs DR=41*
CN(CCC#N)C(=O)COC(=O)[C@H](Cc1ccccc1)N1C(=O)c2ccccc2C1=O	.	0	0	1	3	2	.
C[C@@H]1CN([C@H](C)CO)C(=O)CCCn2nncc2CO[C@H]1CN(C)S(=O)(=O)c1ccc2ccccc2c1	.	.	.	.	.	2	.
CCOc1cc(/C=N/O)ccc1OCc1ccc([N+](=O)[O-])cc1	-1	.	1	2	-23	-1	.
COc1ccc(C(O)Cn2c(=N)n(CCCN(C)C)c3ccccc32)cc1 (configuration not stated)	-5	1	0	-4	27	80*	-5
Oc1ccccc1C=NNC(=S)Nc1ccc(F)cc1	.	.	.	.	.	63*	71*
O=C1c2cc(Cl)ccc2OC2(CCNCC2)C12CC(c1ccccc1)=NO2 (configuration not stated)	-11	10	1	-5	45	71*	-16	MPTP swell DR=8.9*;MPTP cs DR=>80
CN1CCN(c2nc(-c3ccccc3)nc(-c3ccccc3)c2C#N)CC1	-4	4	7	-3	28	69*	-5	MPTP swell DR=17*;MPTP cs DR=>80
OC(CNCc1ccco1)Cn1c2ccccc2c2ccccc21 (configuration not stated)	22	11	-12	-2	23	-3	.
CN1CCC(N(C)C(=O)NC2CCCCC2)CC1	-7	.	-2	.	19	-1	.
CCCOc1ccc(C(=O)C(CN2CCCC2)c2ccccc2)cc1 (configuration not stated)	26	101*	-2	0	.	79*	-11
SMILES	Calb FLC	CSC inhib	SKKanGAS inh	Beta apoptosis	Mdm2 MdmX PPI	MPTP inh	MPTP counter	others
Cc1ccc(CN/C=C/C(=O)c2ccc(Br)cc2)cc1	-33	3	-3	-6	-4	5	.
O=C1C(Cc2c[nH]c3ccccc23)NC(=S)N1Cc1ccccc1 (configuration not stated)	10	-3	-13	-1	-24	0	.
CN(C)CCCN1c2ccc(O)cc2Sc2ccc(Cl)cc21	.	.	.	.	.	1	.
CC(C)(C)S(=O)(=O)/C(C#N)=N/Nc1ccc(Cl)cc1	48	25	-4	48	21	92*	87*
Cc1ccc(O)c(C(=O)c2cnc3c(c2)c(=O)n(C)c(=O)n3C)c1	-5	1	-2	-12	-2	0	.
Cc1ccc(CNc2ncnc3cc(Cl)ccc23)cc1	-2	8	17	25	8	87*	76*
CCOC(=O)c1cc(-c2ccccc2)sc1NC(=O)C(C)OC(=O)c1cccc(S(=O)(=O)N(C)C)c1 (configuration not stated)	15	15	17	-6	26	4	.
O=C(Nc1ccc(S(=O)(=O)N2CCOCC2)cc1)c1ccco1	-6	-6	-1	2	-14	-1	.
CC1CCN(S(=O)(=O)c2ccc(C(=O)Nc3ccccc3-c3nc4ccccc4[nH]3)cc2)CC1	-6	17	3	11	37	94*	64*
CCN(CC)CCNC(=O)c1cc(S(=O)(=O)N2CCc3ccccc32)cn1C	-12	-4	-1	-7	25	0	.
CCC(=O)c1ccc(OCC(=O)OCC(=O)Nc2ccc3c(c2)OCCO3)cc1	.	-8	.	-6	11	-1	.
COc1cccc(N2CCN(CC(=O)NC(=O)NC3CCCCC3)CC2)c1	.	.	.	.	26	-1	.
C=CCc1cc(Cl)ccc1OC(=O)Nc1cccc(Cl)c1	-10	24	1	3	9	93*	97*
CC1CCCC(C)N1CCNC(=O)CCc1nnc2n(Cc3ccccc3)c(=O)c3ccccc3n12 (configuration not stated)	-3	2	0	-4	-29	-2	.
Cc1cccc(NS(=O)(=O)c2ccc(C3CCCCC3)cc2)c1	-1	?	108*	64	33	90*	93*
COc1ccc(NC(=O)Nc2cccc(C(F)(F)F)c2)cn1	-4	15	-26	1	17	100*	90*
CCCCNC(=S)Nc1ccc(SC(F)F)cc1	5	6	-13	8	-27	98*	73*
CCOC(=O)Cc1csc(NC(=O)c2cc(C)c(C)s2)n1	.	-4	.	0	14	-2	.
Cn1c(=O)c([N+](=O)[O-])c(NCC(O)c2ccccc2)c2ccccc21 (configuration not stated)	3	-32	-5	-4	11	1	.
Oc1ccccc1/C=N/NC(=S)NC1CC2C=CC1C2 (configuration not stated)	-1	54	92*	.	14	57*	70*
Cc1sc2ncnc(NCCc3ccc(S(N)(=O)=O)cc3)c2c1C	?	-2	-3	93*	19	86*	106*
COc1ccc(CCN2C(=O)CSCC2(C)C(=O)Nc2ccc3c(c2)OCCO3)cc1OC (configuration not stated)	.	.	.	.	.	2	.
